Assay outcomes as filed in PubChem.
Sampled rows, rich in hits. Any-hit rate of the full collection: about 2.3%.
CHRM1 antagonist = human CHRM1 antagonism. P11229. CHO-K1 hM1, Fluo-8 calcium fluorescence, ACh EC80 antagonist. inhibition, % at 3 µM. hit rate 1.3% among 360,000. AID 588852;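 active means percent inhibition above its own plate's cutoff, namely the mean of that plate's compound wells plus 3 SD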;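 further: peak over basal fluorescence ratio during 140 s after agonist addition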
Target sequence (P11229 whole entry, looked up): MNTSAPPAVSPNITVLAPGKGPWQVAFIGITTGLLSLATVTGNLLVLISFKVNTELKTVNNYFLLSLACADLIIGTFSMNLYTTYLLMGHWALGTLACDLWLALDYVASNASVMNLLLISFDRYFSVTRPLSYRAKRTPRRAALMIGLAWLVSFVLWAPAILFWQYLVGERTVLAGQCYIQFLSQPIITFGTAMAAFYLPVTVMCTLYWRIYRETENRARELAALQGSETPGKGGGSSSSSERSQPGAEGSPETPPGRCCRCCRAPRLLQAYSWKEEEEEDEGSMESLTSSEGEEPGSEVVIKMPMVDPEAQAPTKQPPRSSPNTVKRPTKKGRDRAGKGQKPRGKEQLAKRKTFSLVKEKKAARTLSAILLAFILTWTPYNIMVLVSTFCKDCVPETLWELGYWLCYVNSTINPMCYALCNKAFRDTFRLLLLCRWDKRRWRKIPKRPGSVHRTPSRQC
CHRM1 agonist = agonists of human M1 muscarinic receptor | CHO-K1 hM1, Fluo-8 calcium fluorescence, agonist mode; 0% DMSO, 100% acetylcholine EC100 | activation, % at 3 µM | hit rate 0.33% among 360,000 | AID 588814;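 active means activation above the run's mean compound activation plus 3 SD, cut at about 16% in these data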;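 further: peak over basal fluorescence ratio within a 140 s kinetic read after compound addition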
M1 ag parental = counter-screen for M1 agonists: effect in parental CHO-K1 cells; Fluo-8 calcium fluorescence; scaled to maximal ATP response, vehicle zero; hit rate 0.48% among 360,000; activation, % at 3 µM; AID 602248; in the data active means activation above about 15%;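 further: untransfected CHO-K1 host cells lacking M1 receptor as counterscreen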
M1 PAM parental = nonselective activator or artifact in parental CHO-K1 calcium assay. AID 602247. activation, % at 3 µM. hit rate 0.02% among 360,000. ATP EC20, Fluo-8 calcium fluorescence; 0% at ATP EC20, 100% at ATP max;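 active means activation above the run cutoff, the mean activation of all test compounds plus 3 SD, cut at about 40% in these data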;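 further: peak over basal fluorescence ratio in a 140 s read after ATP addition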
CHO-K1 Ca antag = nonselective inhibitor or artifact in parental CHO-K1 cells; ATP-induced calcium, Fluo-8 fluorescence; inhibition, % at 3 µM; hit rate 0.6% among 360,000; AID 602250;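 active means inhibition above a per-plate cutoff, the plate's mean sample inhibition plus 3 SD, cut at about 24% in these data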
M1 PAM = potentiates human M1 receptor response to acetylcholine; P11229; CHO-K1 hM1, Fluo-8 calcium fluorescence, ACh EC20; 0% = ACh EC20, 100% = maximal ACh; activation, % at 3 µM; hit rate 0.088% among 360,000; in the data active means activation above about 19%, passing the limit was not always enough
Each line names hits and unclear results; the compound was inactive in the other large screens.

CCc1cccc(NC(=O)Cn2c(=O)c3cccn3c3ccccc32)c1	none
COc1ccc(C2/C=C\CN(C(=O)Nc3ccccc3)CC(=O)N2Cc2ccc(F)cc2)cc1 (configuration not stated)	none
O=C(Cn1cccc1C(=O)c1ccccc1)NCc1ccc2c(c1)OCO2	CHO-K1 Ca antag 53.3
Cn1c(=O)[nH]c(=O)c2c1nc(SCC(O)CO)n2Cc1ccccc1Cl (configuration not stated)	none
CCCCn1nnnc1C(c1cc2ccccc2o1)N1CCN(C/C=C/c2ccccc2)CC1 (configuration not stated)	CHRM1 antagonist 56
OCCNCc1ccc(-c2ccccc2)cc1	none
COCC(C)n1c(C)cc(C(=O)COC(=O)c2c(NC(C)=O)sc(C)c2C)c1C (configuration not stated)	none
Cc1ccccc1CSc1nn2c(=O)c(C)nnc2s1	CHO-K1 Ca antag 24
CCN(CC)CCCNC(=O)c1cc(-c2ccccc2)c(N2CCCCC2)s1	CHRM1 antagonist 55
CC(C)(C)NC(=O)C(c1ccc(O)cc1)N(C(=O)CCC(=O)Nc1ccccn1)c1ccc(F)cc1 (configuration not stated)	none
Cc1cccc(C(C)C)c1NC(=O)C(C)OC(=O)Cn1cnc2c1c(=O)n(C)c(=O)n2C (configuration not stated)	none
CCCc1cc(=O)oc2cc(OCC(=O)NCC(O)c3ccccc3)ccc12 (configuration not stated)	none
Cc1cc(OCc2cc(C(=O)N3CCC(Oc4cccnc4)CC3)no2)cc(C)c1Cl	CHRM1 antagonist 30.8, CHO-K1 Ca antag 25.5
CCCOc1ccc(-c2c(C(=O)N/N=C/c3ccc(OCC)cc3)nnn2-c2nonc2N)cc1	CHO-K1 Ca antag 25.7
C[N+](C)(C)CCOC(=O)C1(c2ccccc2)CCCC1	CHRM1 antagonist 98.9
C=CCNC(=O)c1ccccc1Cl	M1 ag parental 18.8
Cn1cnnc1SCC(=O)Nc1ccc(Cl)cn1	CHO-K1 Ca antag 33
CCN(CC)CCC=C(c1cccs1)c1cccs1	CHRM1 antagonist 95.9
Clc1cccc(CNc2ccn3nc(-c4cccs4)cc3n2)c1	none
Cc1ccccc1NC(=O)COc1coc(CN2CCCc3ccccc32)cc1=O	M1 PAM 26
COc1cc(/C=C2\SC(=S)N(NS(=O)(=O)c3ccccc3)C2=O)ccc1O	M1 ag parental 15.9
NNC(=O)c1sccc1OCc1ccc(F)cc1	none
CC(C)(C)OC(=O)NCCCCCNC(=O)c1nc[nH]c1C(=O)NCCCCCNC(=O)OC(C)(C)C	CHRM1 antagonist 43.9
CCC(=O)Nc1cc(-c2cc3ccccc3oc2=O)ccc1OC	none
CCN(CC)c1ccc(/C=C(\C#N)C(N)=O)cc1	none
CC(C)(C)NCC(O)(c1ccc(Cl)cc1)c1ccc(Cl)cc1	none
CC(=O)Nc1ccc(CN2CCCC(C(=O)c3cccc(C(F)(F)F)c3)C2)cc1 (configuration not stated)	CHRM1 antagonist 64.3
COc1ccc(CC(=O)NC(C)c2nnc(SCC(=O)Nc3nc(C)cs3)n2C)cc1 (configuration not stated)	CHO-K1 Ca antag 30.6
Cc1ccccc1-c1cc2nc(NCc3ccccc3F)n(C)c(=O)c2s1	none
Cc1cccc(NS(=O)(=O)c2ccc(C)c(NS(=O)(=O)c3cccs3)c2)c1	none
N/C(=N\OCc1ccc([N+](=O)[O-])cc1)c1ccncc1	CHO-K1 Ca antag 30
Cc1cccc(C(=O)N[C@H](C(=O)OCC(=O)NC(=O)c2cccn2C)C(C)C)c1	none
C[C@]1(CO)CCC[C@@]2(C)C1CC[C@@H](CO)[C@@H]2CCc1ccoc1 (some centres not stated)	CHO-K1 Ca antag 30
COc1ccc(C)cc1Nc1n[n+](-c2ccccc2)c(-c2cc(OC)c(OC)cc2Br)s1	none
COc1ccccc1C(CNC(=O)c1ccc(NS(=O)(=O)c2ccc(F)c(C)c2)cc1)N(C)C (configuration not stated)	CHRM1 agonist 27.8
COc1ccccc1/C=C/C(=O)OCC(=O)NC(=O)NC1CCCC1	none
N=c1c2c(ncn1CCN1CCOCC1)Oc1cc(O)ccc1C2c1ccccc1 (configuration not stated)	CHRM1 antagonist 30
CC(C)Oc1cccc(-c2cc(C(=O)N3CCN(S(C)(=O)=O)CC3)c3ccccc3n2)c1	none
COc1cc(Cl)cc2c1Sc1ccccc1/C2=C/CCN(C)C	CHRM1 antagonist 68
Cc1ccccc1Cc1c(C)nc2nc(SCC(=O)NCCCN3CCCC3)nn2c1C	CHRM1 antagonist 50
CC(C)(C)OC(=O)N1CCC(c2cc(=O)n3[nH]cc(C(=O)Nc4ccc(F)c(Cl)c4)c3n2)CC1	none
CCOc1cc(/C=C\[N+](=O)[O-])ccc1OCC(=O)Nc1ccccc1C	M1 PAM 25.6
COc1ccc(C(=O)NCCn2ccc3ccccc32)c(OC)c1	M1 PAM parental 41.3
O=C(C[N+]1(CC#Cc2ccccc2)CCCCC1)c1ccccc1	CHRM1 antagonist 44
COC(=O)CSc1nnc2n(-c3ccc(OC)cc3)c(=O)c3c4c(sc3n12)CCCCC4	CHO-K1 Ca antag 24
O=C(NCc1ccc2c(c1)OCO2)c1nc(Cn2cc([N+](=O)[O-])cn2)no1	none
CCOCCCNS(=O)(=O)c1cc2[nH]c3c(c2cc1C)C(=O)CC(C)(C)C3	none
O=C(CCN1C(=O)C2CCCCC2C1=O)N1CCN(S(=O)(=O)c2ccccc2)CC1 (configuration not stated)	none
O=C(N/N=C/CCc1ccccc1)c1ccc(CN2c3cccc4cccc(c34)S2(=O)=O)cc1	CHRM1 agonist 21.0
COc1ccc(C(C)(C)C)cc1NC(=O)CN1C(=O)C(=O)N(Cc2ccco2)C1=O	none
COc1ccc(S(=O)(=O)N2CCCCCC2)cc1C(=O)N(C)Cc1ccc(F)cc1	M1 PAM 25.1
CCOC(=O)c1c(C)n(C)c2cc(-c3cccc(C(F)(F)F)c3)c(O)cc12	CHO-K1 Ca antag 27
CC(C)(C)OC(=O)CNC(=O)c1nc[nH]c1C(=O)NCc1ccc(CNC(=O)OC(C)(C)C)cc1	CHRM1 antagonist 34.2
CCCCN1CCC(CN2C(=S)NC[C@@H]2CC(C)C)CC1	none
Cc1ccc(NS(=O)(=O)c2ccc(C(=O)NCc3ccncc3)cc2)cc1	CHRM1 agonist 17.9, M1 ag parental 15.5
Cc1cccc(N2CC(C)Cn3c2nc2c3c(=O)[nH]c(=O)n2C)c1 (configuration not stated)	none
CCOCCc1nnc(NC(=O)C2CC(=O)N(c3ccc(OCC)cc3)C2)s1 (configuration not stated)	none
NC(=O)c1ccsc1NC(=O)CSc1ccccc1F	none
